Our source for the AC50 and activity, negative = inhibition values is PubChem BioAssay AID1851 (National Center for Advancing Translational Sciences (NCATS), 2009).

Several values for one entry are separate records, joined by “and”; a condition that tells them apart may be missing. Equal values may be shown once. The campaign covered roughly 16,000 compounds. About 2,600 (16%) were called active. Roughly 20% stayed inconclusive and do not appear here. Calls follow the shape of the dose curve; as a rule, active = well fitted curve in the direction sought with a large enough effect; inconclusive = small, poorly fitted or top-dose-only effect, or effect the other way; inactive = no such curve, though single readings can be large or run the other way. Only a sample is shown. Where a structure was tested more than once in an assay, its records may differ in their call.
% is scaled to controls: 0 for no effect and ±100 for the full control effect.

Chain of Cytochrome P450 2D6 (Homo sapiens) (P10635 whole entry, looked up): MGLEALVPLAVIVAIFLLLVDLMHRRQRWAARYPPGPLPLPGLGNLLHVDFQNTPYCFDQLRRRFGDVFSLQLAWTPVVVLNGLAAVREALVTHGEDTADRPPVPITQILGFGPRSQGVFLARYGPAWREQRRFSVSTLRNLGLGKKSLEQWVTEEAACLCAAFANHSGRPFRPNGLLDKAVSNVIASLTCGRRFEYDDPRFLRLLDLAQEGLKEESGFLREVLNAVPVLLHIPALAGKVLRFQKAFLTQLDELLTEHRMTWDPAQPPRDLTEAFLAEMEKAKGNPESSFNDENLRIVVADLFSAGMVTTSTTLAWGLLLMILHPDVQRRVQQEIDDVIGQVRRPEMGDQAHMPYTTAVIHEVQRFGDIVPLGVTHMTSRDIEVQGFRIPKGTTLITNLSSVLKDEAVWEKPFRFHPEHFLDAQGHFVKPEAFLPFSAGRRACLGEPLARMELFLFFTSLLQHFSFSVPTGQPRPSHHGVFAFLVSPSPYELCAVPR

This assay addresses Cytochrome P450 2D6 (Homo sapiens) (UniProt P10635). Put plainly: Cytochrome panel assay with activity outcomes. Particulars: recombinant CYP, pro-luciferin dealkylation, luminescence, p450-cyp2d6; series mostly up to 57.1 µM.
In general, AC50 refers to the midpoint of the concentration-response curve, whichever way the signal moves. Turning to `CC1=NN(c2ccc(C)cc2C)C(=O)C1C(c1ccccc1)C1C(=O)N(c2ccc(C)cc2C)N=C1C` (stereo unspecified), the AC50 entry was “inactive”.

Consider `N#Cc1c(SCC(N)=O)nsc1SCc1ccccc1Cl`, for which the AC50 result is “inactive”.

Turning to `CC[C@@H](c1ccccc1)n1c(=O)n2n(c1=O)[C@H]1[C@H](O)[C@H]3O[C@@H]3/C(=N/OC/C=C(\C)CCC=C(C)C)[C@@H]1CC2`, the activity, negative = inhibition was 3.1% [at 11.4 µM] (inactive).

Take `Cc1ccc(C2C(=O)N(C3CCCC3)CC(=O)N2CC2COc3ccccc3O2)cc1` (stereo unspecified): the AC50 entry was “inactive”.

As for `CCOc1ccccc1Oc1c(C)oc2cc(OC(=O)c3ccco3)ccc2c1=O`, the AC50 result was “inactive”.

Consider `CCOc1ccc(N=C2NC(=O)C(CC(=O)O)S2)cc1` (stereo unspecified), for which the AC50 entry is “inactive”.

Consider `Cc1ccc(OC(=O)c2cccc(C(=O)Oc3ccc(C)cn3)n2)nc1`, for which the AC50 result was “inactive”.

On to `CO[C@H]1COC(=O)[C@H](C)NC(=O)C/C=C\[C@@H](C)[C@@H](NS(=O)(=O)c2ccc(C)cc2)COC(=O)[C@H](OCc2ccccc2)/C=C\[C@@H]1C`, for which the activity, negative = inhibition is -11.2% [at 11.4 µM] (inactive).

With `C(=N\n1cnnc1)/c1cccn1-c1ccccc1`, the AC50 entry was “inactive”.

Take `Cc1[nH]c(=O)c(C(=O)/C=C/c2ccccc2F)c2c1CCCC2`: the AC50 result is “inactive”.

Turning to `COc1ccc(C(=O)Nc2cc(Cl)ccc2OC(=O)c2ccc(OC)cc2)cc1`, the AC50 entry is “inactive”.

On to `CN(C)/C=N/c1ncc(C(=O)c2ccc3ccccc3c2)s1`, for which the AC50 entry is “inactive”.

For the molecule `Cc1ccc(N=Nc2c(N)[nH]n3c(=O)c4c(nc23)CCCC4)cc1`, the AC50 entry was “inactive”.

On to `COC(=O)c1[nH]c2cccc(OC)c2c1NC(=O)CN(C)CC1OCCO1`, for which the AC50 result was “inactive”.

For the molecule `CC(=O)OC[C@@H]1O[C@@H](O/N=C2/C[C@@H](O)[C@@H](O)[C@@H]3[C@@H]4C(=O)N(Cc5ccc6c(c5)OCO6)C(=O)[C@H]4CC[C@@H]23)[C@H](OC(C)=O)[C@H](OC(C)=O)[C@@H]1OC(C)=O`, the activity, negative = inhibition was -5.23% [at 11.4 µM] (inactive).

As to `NC(=O)CN1CCOCCOCCOCCOCCOCC1`, the AC50 entry is “inactive”.

In the case of `CCOc1cc(/C=C2/C(=O)N(c3ccccc3)N=C2C)ccc1OC(=O)c1ccco1`, the AC50 result is “inactive”.

For the molecule `CCOC(=O)C1=C(CSc2nc(-c3ccccc3)ccc2C#N)OC(N)=C(C#N)C1c1ccc(OC)cc1` (stereo unspecified), the AC50 result was “inactive”.

As to `O=C(c1ccco1)N1CCC2(CCCN(C(c3ccccc3)c3ccccc3)C2)CC1`, the AC50 is 10000 nM (active).

On to `CCN1C(=O)[C@H]2[C@H]3[C@H](O)[C@H](O)C/C(=N/NC(=O)OCc4ccccc4)[C@@H]3CC[C@@H]2C1=O`, for which the activity, negative = inhibition is 10.8% [at 11.4 µM] (inactive).

With `CCOC(=O)C(C(=O)NCc1ccc(C)cc1)c1ncc(C(F)(F)F)cc1Cl` (stereo unspecified), the AC50 entry was “inactive”.

As to `COc1ccc(/C=C(/C#N)C(=O)NC2CCCCC2)cc1Br`, the AC50 entry is “inactive”.

Turning to `Cc1cc(NC(=O)c2ccco2)ccc1-n1cnnn1`, the AC50 entry is “inactive”.

`Cc1ccc(-n2c(CCC(=O)O)ccc2-c2cccs2)cc1C`: the AC50 entry was “inactive”.

Consider `O=C(CN(Cc1ccco1)C(=O)c1ccccc1)Nc1ccc(Cl)c(Cl)c1`, for which the AC50 was 25100 nM (active).

With `C=CCOC(=O)C1=C(C)NC(SCC(=O)OCC)=C(C#N)C1c1ccc(C)cc1` (stereo unspecified), the AC50 was 14100 nM (active).

In the case of `CN(C)CC(C)(C)CN1c2ccccc2Sc2ccccc21`, the AC50 is 200 nM (active).

As for `CS(=O)(=O)N(CC(=O)Nc1cccc(F)c1)c1cccc([N+](=O)[O-])c1`, the AC50 is 631 nM (active).

Regarding `COc1ccc(NC(=O)N2CC[C@@]3(CCCN(C(=O)c4cccc(F)c4)C3)C2)cc1`, the AC50 entry is “inactive”.

`Cc1ccc(Sc2nc(-c3ccccc3)ccc2C#N)cc1`: the AC50 result was “inactive”.

Regarding `Cc1c(NC(=O)C(C)N2C(=O)c3ccccc3C2=O)c(=O)n(-c2ccccc2)n1C` (stereo unspecified), the AC50 entry is “inactive”.

For `COc1cccc(-c2nccc(NC3CCNCC3)n2)c1`, the AC50 entry was “inactive”.

In the case of `Cc1ccc(NC(=O)CCN2C(=O)c3ccncc3C2=O)cc1`, the AC50 entry was “inactive”.

With `Cc1ccccc1-c1nc(Nc2ccncc2)c2ccccc2n1`, the AC50 entry was “inactive”.

Consider `Cc1ccc([C@@]2(C)CC/C(=N/N=C3\CC[C@](C)(c4ccc(C)c(C)c4)c4cc(C)c(C)cc43)c3cc(C)c(C)cc32)cc1C`, for which the activity, negative = inhibition was -2.73% [at 11.4 µM] (inactive).

As to `N[C@H](CCCP(=O)(O)O)C(=O)O`, the AC50 entry was “inactive”.

Regarding `Cn1cc(-c2nc3cnc(N4CCNCC4)nc3n(C)c2=O)c2ccccc21`, the AC50 entry is “inactive”.

For the molecule `C[C@@]12C(=O)OC(=O)[C@@]1(C)[C@@H]1CC[C@@H]2O1`, the AC50 entry was “inactive”.

As to `C/C(=C\c1ccc(C(=O)O)cc1)c1ccc2c(c1)C(C)(C)CCC2(C)C`, the AC50 was 12.6 nM (active).

Consider `CC(=O)Nc1ccc(OC[C@@H](O)CNC(C)C)cc1`, for which the AC50 result is “inactive and 3.16 µM (active)”.

`CCC(Sc1nc2cc3c(cc2c(=O)n1Cc1ccco1)OCO3)C(=O)Nc1cccc(OC)c1` (stereo unspecified): the AC50 was 3160 nM (active).

Take `CN(C)CC[C@H](c1ccc(Br)cc1)c1ccccn1`: the AC50 was 15.8 µM (active) and 25.1 µM (active).

For the molecule `CC(=O)OC[C@@H]1O[C@H](CCON=C(C)C)C=C[C@@H]1OC(C)=O`, the activity, negative = inhibition is -4.81% [at 11.4 µM] (inactive).

Turning to `CCCn1nc2cc(C(=O)NCCc3ccc(C)cc3)ccc2c1OCC`, the AC50 was 3550 nM (active).

For the molecule `COc1cccc(N(CC(=O)Nc2cccc(C(C)=O)c2)S(C)(=O)=O)c1`, the AC50 was 141 nM (active).

For `O=C(O)[C@@H]1CCCNC1`, the AC50 result was “inactive”.

Consider `Cc1cccc(Oc2coc3cc(OC(=O)c4cc5ccccc5oc4=O)ccc3c2=O)c1`, for which the AC50 result is “inactive”.

Consider `CC(=O)CC(=O)Nc1ccc2ccccc2c1`, for which the activity, negative = inhibition was 15.5% [at 11.4 µM] (inactive).

For `CC(=O)c1sc(NC(=O)C(C)C)nc1C`, the AC50 entry is “inactive”.

In the case of `O=C=Nc1ccc(Cc2ccc(N=C=O)cc2)cc1` (tested in a mixture with another compound), the activity, negative = inhibition was 6.78% [at 11.4 µM] (inactive).

For `Cc1nonc1NC(=O)N1CCCC1`, the AC50 result is “inactive”.

`Cc1ccc(S(=O)(=O)N[C@H]2COC(=O)[C@@H](C)COC(=O)[C@H](C)NC(=O)C/C=C\[C@H]2C)cc1`: the activity, negative = inhibition is -1.17% [at 11.4 µM] (inactive).

As for `COc1ccccc1N1CCN(c2nc3c(C)cccn3c(=O)c2C=O)CC1`, the AC50 result is “inactive”.

On to `CC1(C)CCC=[N+]1[O-]`, for which the AC50 entry was “inactive”.

As for `Cc1cccc(NC(=S)NC(=O)c2cc(-c3ccccc3)nc3ccccc23)c1`, the AC50 entry was “inactive”.

As to `O=C(CSc1nc2nc(-c3cccs3)cc(C(F)(F)F)c2c(=O)[nH]1)NCc1ccco1`, the AC50 result is “inactive”.

As for `OCCNc1ncnc2c1ncn2[C@@H]1O[C@@H](CO)[C@H](O)[C@@H]1O`, the activity, negative = inhibition is 3.15% [at 11.4 µM] (inactive).

Take `O=c1c2c(nc3c(-c4ccccc4)c[nH]n13)CCC2`: the AC50 result was “inactive”.

Regarding `C=C(CC1([C@@H](NP(=O)(c2ccccc2)c2ccccc2)[C@H]2C[C@@H]2CCN(C(=O)OCC)S(=O)(=O)c2ccc(C)cc2)CC1)c1ccccc1`, the AC50 result is “inactive”.

Turning to `Cc1ccc2nc(N/N=C/c3ccccc3C#N)nc(-c3ccccc3)c2c1`, the AC50 is 1260 nM (active).

Take `CC1CCC(C(=O)O)([C@H](Br)C(=O)O)CC1` (stereo partly specified): the activity, negative = inhibition was -1.57% [at 11.4 µM] (inactive).

Consider `Cn1c(=O)c(-c2ccc(F)cc2)nc2cnc(N3CCOCC3)nc21`, for which the AC50 result is “inactive”.

For `CCOC(=O)c1sc2nc3c(cc2c1N)COC(C)(CC)C3` (stereo unspecified), the AC50 entry was “inactive”.

On to `C#CCN(C)CCCOc1ccc(Cl)cc1Cl`, for which the AC50 was 2 µM (active) and 398 nM (active).

On to `O=c1[nH]c2ccccc2n1CCCN1CCN(C(c2ccccc2)c2ccccc2)CC1`, for which the AC50 was 794 nM (active).

In the case of `COC(=O)c1nn(-c2ccccc2)c(=O)cc1Oc1ccccc1`, the AC50 entry is “inactive”.

As for `COCc1c(C(N)=O)nnn1-c1nonc1N`, the AC50 entry is “inactive”.

On to `C[C@@]12CC[C@@H]3c4ccc(O)cc4CC[C@H]3[C@H]1C[C@@H](O)[C@H]2O`, for which the activity, negative = inhibition is 2.27% [at 25.6 µM] (inactive).

Regarding `O=C(c1cc(-c2cccs2)on1)N1CCN(c2ccc(F)cc2)CC1`, the AC50 entry was “inactive”.

In the case of `O=C(NCc1ccc(F)cc1)C1CCN(S(=O)(=O)N2CCCCC2)CC1`, the AC50 entry was “inactive”.

For the molecule `CO[C@@H]1COC(=O)[C@H](CCSC)NC(=O)C/C=C\[C@@H](C)COC(=O)[C@@H]2CCCN2C(=O)C/C=C\[C@H]1C`, the activity, negative = inhibition is 11.2% [at 11.4 µM] (inactive).

With `CCCCNC(=O)C(=O)NC(C)CCc1ccccc1` (stereo unspecified), the AC50 result is “inactive”.

Consider `CN(C)C(=O)CN(c1ccc2c(c1)OCO2)S(C)(=O)=O`, for which the AC50 entry was “inactive”.

Regarding `Cn1c(=O)c(-c2cccc(C#N)c2)nc2cnc(Oc3ccccc3)nc21`, the AC50 result was “inactive”.

In the case of `CCCCn1c(NCc2ccccc2NS(=O)(=O)c2ccc(C)cc2)nc2ccccc21`, the AC50 is 501 nM (active).

As to `CCCC/C=C/C(NC(=O)c1ccc(-c2ccccc2)cc1)c1ccccc1` (stereo unspecified), the AC50 entry was “inactive”.

`COc1ccc(-n2cnnc2)cc1`: the AC50 entry is “inactive”.

Regarding `O=c1cnc2cnc(N3CCOCC3)nc2n1CCc1ccccc1`, the AC50 result is “inactive”.

Take `COc1ncc2nc(C)c(=O)n(C3CC3)c2n1`: the AC50 entry was “inactive”.

In the case of `O=C(O)c1c2c(c(O)c3c1CN(C1CCCCC1)CO3)OCN(C1CCCCC1)C2`, the activity, negative = inhibition is 15.7% [at 11.4 µM] (inactive).

In the case of `Cc1cc(=O)oc2cc(O)c(CN(C)CC(=O)O)cc12`, the activity, negative = inhibition was -1.55% [at 11.4 µM] (inactive).

Turning to `Cc1ccc(C)c(-c2cc(C(=O)Nc3nccs3)c3ccccc3n2)c1`, the AC50 entry is “inactive”.

Turning to `COC(=O)c1ccc(N2CCN(c3ccccc3)CC2)c(NC(=O)C2CC2)c1`, the AC50 result was “inactive”.

As to `COc1cccc(Nc2ncc3nc(-c4cccs4)c(=O)n(-c4ccccc4)c3n2)c1`, the AC50 result was “inactive”.

Take `COc1ccc2c(CC(=O)NCC3CCC(C(=O)O)CC3)cc(=O)oc2c1` (stereo unspecified): the half-maximal activity concentration (AC50) is 6310 nM (active).

`CN(Cc1ccccc1)Cn1ccnc1`: the AC50 is 794 nM (active).

`O=C(Nc1cccc(F)c1)N1CCCC2(CCNCC2)C1`: the AC50 entry is “inactive”.

For the molecule `CC(=O)c1cccc(NC=C2C(=O)OC3(CCCCC3)OC2=O)c1`, the AC50 result was “inactive”.

Consider `OC[C@H](S)CS`, for which the activity, negative = inhibition was 19.8% [at 11.4 µM] (inactive).

Take `Cc1noc(C)c1COc1cccc(C(=O)OCC(=O)N2CC(=O)Nc3ccccc32)c1`: the AC50 result was “inactive”.

Regarding `CCCCc1nc(SCC(=O)Nc2ncccn2)n[nH]1`, the AC50 result was “inactive”.

Turning to `O=C(c1ccco1)N1CCC[C@@]2(CCN(C(c3ccccc3)c3ccccc3)C2)C1`, the AC50 was 3160 nM (active).

For `C/C(=N\NC(N)=O)c1ccc(Cl)cc1`, the AC50 entry was “inactive”.

With `CCOC(=O)c1cc2c(=O)n3ccccc3nc2n(CCOC)c1=NC(=O)C(C)(C)C`, the AC50 result is “inactive”.

Consider `COc1ccc(C(=O)c2c[nH]c(C(=O)NCc3cccs3)c2)cc1`, for which the AC50 result was “inactive”.

Regarding `O=C(CSc1nc2ccccc2o1)NC(=O)NCc1ccccc1`, the AC50 result was “inactive”.

As for `CC(=O)[C@@]1(O)Cc2c(O)c3c(c(O)c2[C@H](O[C@H]2C[C@H](N)[C@H](O)[C@H](C)O2)C1)C(=O)c1ccccc1C3=O`, the AC50 entry was “inactive”.

Take `Cn1cc(C(=O)c2cccc(Cl)c2Cl)cc1C(=O)O`: the AC50 entry was “inactive”.

As to `N#Cc1ccccc1/C=N/Nc1nc(-c2ccccc2)c2cc(Cl)ccc2n1`, the AC50 is 178 nM (active).

`CCN(CC)[C@@H](C)CN1c2ccccc2Sc2ccccc21`: the AC50 is 158 nM (active).

As for `Cc1cc(CNC(=O)[C@H]2C[C@@H]2[C@H](NP(=O)(c2ccccc2)c2ccccc2)c2ccccc2)nn1C`, the AC50 entry was “inactive”.
